Test results: PubChem BioAssay (NCI)
The panel holds about 83,000 compounds, 20% with a hit somewhere; the sample as a whole holds those more often.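 Percent growth is the endpoint: 0 to 100 indicates growth inhibition (40 means 60% inhibition), 0 means no net growth, and negative values indicate cell death.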 Active and inactive are the calls of the source. How the source made its calls: active means growth percent below 10; inactive means the rest.

Key:
Test in all cases: NCI-60 one-dose screen, 48 h (100 = growth as untreated, 0 = no growth, -100 = all killed)
Details in all cases: 10 µM
[1] = system: DU-145 prostate
[2] = system: K-562 leukemia
[3] = system: MALME-3M melanoma
[4] = system: MDA-MB-231 breast
[5] = system: RXF 393 renal
[6] = system: SF-268 CNS
[7] = system: SF-295 CNS
[8] = system: SF-539 CNS
[9] = system: UACC-257 melanoma
[10] = system: M14 melanoma
[11] = system: HCT-15 colon
[12] = system: HT29 colon
[13] = system: SNB-75 CNS
[14] = system: SNB-19 CNS
[15] = system: U251 CNS
[16] = system: PC-3 prostate
[17] = system: SK-MEL-5 melanoma
[18] = system: UACC-62 melanoma
[19] = system: LOX IMVI melanoma
[20] = system: SK-MEL-28 melanoma

Measured: growth

O=C(/C=C/C=C/c1c(C2CC2)nc2ccccc2c1-c1ccc(F)cc1)c1cccs1
active: [2] 5.43% | [3] -35.1% | [5] -54.2% | [8] -32.8% | [9] -35.4% | [10] 3.19% | [12] -38.5% | [15] -19.4% | [17] -77.1% | [19] -71.5% | [20] -2.12%
inactive: [1] 20.4% | [4] 25.1% | [6] 43.4% | [7] 18.3% | [11] 18.6% | [13] 43.4% | [14] 42.3% | [16] 24.9% | [18] 13.3%

Cc1ccc(Cl)cc1NC(=O)CCl
inactive: [1] 99.8% | [2] 39% | [3] 82.1% | [4] 98.5% | [5] 91.8% | [6] 79.3% | [7] 104% | [8] 102% | [9] 85.8% | [10] 62.7% | [11] 67.2% | [12] 82.9% | [13] 85.6% | [14] 82.2% | [15] 67.5% | [16] 81.2% | [17] 58.1% | [18] 66.3% | [19] 42.2% | [20] 98.5%

COc1ccc(-c2cc(-c3ccc(Cl)cc3)nc(SCCCC(=O)NO)n2)cc1
active: [1] 9.82% | [2] 7.35% | [3] -11.8% | [4] 1.61% | [5] -21% | [6] 2.08% | [7] -19.1% | [8] 4.55% | [9] 3.4% | [10] -31.1% | [13] -6% | [15] 5.21% | [16] 0.504% | [17] -52.5% | [18] -57.2% | [19] -24.9%
inactive: [11] 14.5% | [12] 13.3% | [14] 13.5% | [20] 31.9%

CCCN1CN2C(=O)N3CN(CCC)CN4C(=S)N(C1)C2C34 (stereo not given)
inactive: [1] 101% | [2] 105% | [3] 112% | [4] 98.6% | [5] 132% | [6] 97.3% | [7] 94.2% | [8] 95.3% | [9] 92.9% | [10] 94.5% | [11] 98.2% | [12] 99.5% | [13] 81% | [14] 101% | [15] 97.3% | [16] 91.5% | [17] 107% | [18] 98% | [19] 103% | [20] 93.4%

Cc1[nH]c2ccccc2c1/C=N/Nc1ncnc2sc3c(c12)CCN(CC(=O)OC(C)(C)C)C3
inactive: [1] 80.5% | [2] 22.3% | [3] 120% | [4] 84.5% | [6] 93.8% | [7] 88.8% | [8] 62.7% | [9] 63.6% | [10] 73.1% | [11] 30.1% | [12] 41.8% | [13] 63.4% | [14] 93.3% | [15] 78.2% | [16] 69.2% | [17] 60.8% | [18] 81.9% | [19] 83.6% | [20] 80.7%
active: [5] -0.516%

COc1cc(-c2nn(-c3ccc(NC(=O)NCCNS(=O)(=O)c4ccc(F)cc4)cc3)cc2-c2ccncc2)ccc1Cl
active: [1] 8.28% | [2] 2.45% | [4] -30.7% | [5] 2.59% | [6] 7.56% | [7] -39.5% | [8] -46.4% | [10] -18% | [12] -24.9% | [15] 4.44% | [16] 8.93% | [17] -63.6% | [19] 1.79%
inactive: [3] 24.8% | [9] 41.2% | [11] 47.7% | [13] 13.8% | [14] 31% | [18] 25.7% | [20] 26.4%

COc1ccc2nc(-c3ccc(Cl)cc3)cc(-c3nnc(SC/C(=N\O)c4ccccc4)n3-c3ccccc3)c2c1
inactive: [1] 84.3% | [2] 59% | [3] 118% | [4] 86.3% | [5] 66.7% | [6] 83.5% | [7] 102% | [8] 103% | [9] 72.1% | [10] 78.6% | [11] 84.4% | [12] 71.8% | [13] 102% | [14] 104% | [15] 85.8% | [16] 54.1% | [17] 79.1% | [18] 89.4% | [19] 76.1% | [20] 94.3%

OCC1OC(n2ccc3c(NO)ncnc32)C(O)C1O (stereo not given)
active: [1] -16.6% | [2] -11.4% | [3] -69.2% | [4] -20% | [5] -32.7% | [6] -14.3% | [7] -15.4% | [8] -44% | [9] -57.3% | [10] -89.7% | [11] -37.6% | [12] -1.97% | [13] -24.2% | [14] -0.974% | [15] 0.0054% | [16] -7.72% | [17] -90.8% | [18] -88.8% | [19] -45.3% | [20] -47.5%

CN1C(=O)C2(Nc3cc(Cl)ccc3S2)c2cc(Cl)ccc21 (stereo not given)
inactive: [1] 104% | [2] 75.4% | [3] 113% | [4] 69.3% | [5] 106% | [6] 93.8% | [7] 99.3% | [8] 106% | [9] 101% | [10] 102% | [11] 76.7% | [12] 101% | [13] 69.2% | [14] 97.2% | [15] 93.2% | [16] 73.7% | [17] 84.9% | [18] 69.9% | [19] 78.8% | [20] 101%

CC(=O)[C@H]1CC[C@]2(C)[C@@H]1CC[C@@H]1[C@@]3(C)CC(CCC#N)(CCC#N)C(=O)C(C)(C)[C@@H]3CC[C@]12C
inactive: [1] 108% | [2] 110% | [3] 105% | [4] 105% | [5] 90.6% | [6] 98.9% | [7] 98.2% | [8] 101% | [9] 107% | [10] 95.9% | [11] 100% | [12] 98.8% | [13] 84.5% | [14] 93.7% | [15] 102% | [16] 93.8% | [17] 86.6% | [18] 82.4% | [19] 94.1% | [20] 93.9%

CCOC(=O)c1cc(C(=O)c2cc(OC)c(OC)c(OC)c2)n2nc(C)ccc12
inactive: [1] 21.1% | [3] 77.9% | [4] 45.8% | [5] 33.6% | [6] 56.2% | [7] 41% | [8] 15% | [9] 55.5% | [10] 21% | [11] 25.3% | [13] 47.7% | [14] 54% | [15] 19.1% | [16] 30.6% | [18] 59% | [19] 31% | [20] 70.3%
active: [2] 9.56% | [12] 8.05% | [17] 3.09%

CCOc1ccccc1/C=N\N=C\c1ccccc1O
inactive: [1] 98.8% | [2] 75.5% | [3] 96.5% | [4] 78.7% | [5] 121% | [6] 94.7% | [7] 105% | [8] 107% | [9] 107% | [10] 97.3% | [11] 100% | [12] 101% | [13] 97.6% | [14] 97.8% | [15] 104% | [16] 95.8% | [17] 95.5% | [18] 93% | [19] 90.3% | [20] 112%

NC1=NC(c2ccccc2)C2=C(N1)/C(=C/c1ccccc1)CCC2 (stereo not given)
active: [19] -4.8%
inactive: [1] 117% | [2] 76.4% | [3] 103% | [4] 101% | [5] 101% | [6] 91.7% | [7] 95% | [8] 92.8% | [9] 83.8% | [10] 61.9% | [11] 84.9% | [12] 32.2% | [13] 85.6% | [14] 97.5% | [15] 34.8% | [16] 78.7% | [17] 98.9% | [18] 77.5% | [20] 102%

C=C(C)[C@@H]1CC[C@]2(COCCC#N)CC[C@]3(C)[C@H](CC[C@@H]4[C@@]5(C)Cc6c([nH]c7ccccc67)C(C)(C)[C@@H]5CC[C@]43C)[C@@H]12
inactive: [1] 100% | [2] 100% | [3] 119% | [4] 109% | [5] 112% | [6] 101% | [7] 104% | [8] 101% | [9] 116% | [10] 98.7% | [11] 102% | [12] 89.7% | [13] 90.9% | [14] 99.1% | [15] 102% | [16] 92.9% | [17] 98.2% | [18] 105% | [19] 92.1% | [20] 100%

COc1ccc(/C=C2/SC(=S)NC2=O)c(OC)c1OC
inactive: [1] 97.9% | [2] 84% | [3] 65.7% | [4] 62.7% | [5] 81.5% | [6] 80.5% | [7] 76.5% | [8] 83.2% | [9] 88.9% | [10] 87.4% | [11] 75.6% | [12] 98.3% | [13] 77.8% | [14] 88.2% | [15] 83.5% | [16] 75.6% | [17] 73.8% | [18] 68.6% | [19] 65.9% | [20] 86.9%
